SMILES strings stand for the structures. Records with an inconclusive call do not appear. Entries that show only a call come without a potency. Calls of active or inactive are those of the source. The call rests on the fitted dose curve.

The source of these data is PubChem BioAssay (Tox21).
Potency means the concentration at half of the fitted maximal effect.

The assay in a line: qHTS assay to identify small molecule agonists of the hypoxia (HIF-1) signaling pathway - cell viability counter screen (AID 1224844). Further: nearly all actives have a fitted effect of over 50% in size. The following applies: HRE-bla ME-180 viability, CellTiter-Glo luminescence, 17 h; series mostly up to 76.8 µM. The text has this:
National Center for Advancing Translational Sciences [NCATS]
NIH Chemical Genomics Center [NCGC]
U.S. Environmental Protection Agency [EPA]
National Institutes of Environmental Health Sciences [NIEHS]
National Toxicology Program [NTP]
U.S. Food and Drug Administration [FDA]
Hypoxia-inducible factor-1 (HIF-1) is the major hypoxia-regulated transcription factor that controls cellular responses to low oxygen concentration. HIF-1 is composed of two subunits: hypoxia responsive HIF-1-alpha and constitutively expressed HIF-1-beta, which is also known as aryl hydrocarbon receptor nuclear translocator. During hypoxic conditions, HIF-1-alpha heterodimerizes with HIF-1-beta and translocates into the nucleus where the HIF-1 complex binds to the hypoxia-response element (HRE) and activates expression of target genes such as VEGF (vascular endothelial growth factor). The HIF-1 pathway is essential to normal growth and development, and is involved in the pathophysiology of cancer, inflammation, and ischemia.
Using a beta-lactamase reporter-gene under control of the hypoxia response element, a cell-based assay [CellSensor(TM) HRE-bla ME-180 from Life Technologies, Carlsbad, CA] was used to measure hypoxia-induced signaling. Tox21 10K library compounds were measured for their ability to induce the reporter gene activity. The cytotoxicity of the Tox21 compound library against HRE-bla ME-180 cell line was tested in parallel by measuring cell viability using CellTiter-Glo assay (Promega, Madison, WI) in the same assay wells.
Tox21 Assay Protocol Summary:
HRE-bla ME-180 cells were dispensed at 2,000 cells per well in 6 uL of assay medium containing 0.5% dialyzed FBS into black wall/clear-bottom 1536-well plates using a Multidrop Combi (Thermo Scientific, Waltham, MA) dispenser. After the assay plates were incubated at 37C and 5% CO2 for 5 hrs, 23 nL of compounds dissolved in DMSO, positive controls or DMSO only was transferred to each well of the assay plate using a Pintool station (Kalypsys, San Diego, CA). The assay plates were incubated at 37C and 5% CO2 for 17 hrs. One uL of LiveBLAzerTM B/G FRET substrate (CCF4-AM) (Life Technologies) was added to each well using a Flying Reagent Dispenser (FRD, Aurora Discovery, San Diego, CA). After 2 hr incubation at room temperature, fluorescence intensity (405 nm excitation, 460 nm and 530 nm emissions) was measured using an Envision plate reader (PerkinElmer, Shelton, CT). For cytotoxicity, 4 ul/well of CellTiter-Glo reagent was added into the assay plates using an FRD. After 30 min incubation at room temperature, the luminescence intensity was measured using a ViewLux plate reader (PerkinElmer).
Background: Quantitative high-throughput screening tests each substance at several concentrations.
On to `CC(C)N=C=NC(C)C`, for which the Potency result was “inactive”.
To `CCCCCCOC(=O)CCCCC` belongs “inactive”; to `CCN(CC)C(=O)N1CCN(C)CC1`, “inactive”; to `CN1C(CSCC(F)(F)F)Nc2cc(Cl)c(S(N)(=O)=O)cc2S1(=O)=O` (stereo not given), “inactive”.
Turning to `CCCC(=O)OC(=O)CCC`, the Potency entry is “inactive”.
With `CC(=O)c1ccc[nH]1`, the Potency result is “inactive”.
To `COc1ccc(C)cc1` belongs “inactive”.
To `CCCCCCC(O)CCOC(C)=O` (stereo not given) belongs “inactive”; to `CCCOC(=O)c1c(Cl)c(Cl)c(Cl)c(Cl)c1C(=O)OCCC`, “inactive”; to `COc1cc(NCc2ccc3nc(N)nc(N)c3c2C)cc(OC)c1OC`, “inactive”.
With `CC(CO)(CO)C(=O)O`, the Potency entry is “inactive”.
As for `CNC1CCCN(c2c(F)cc3c(=O)c(C(=O)O)cn(C4CC4)c3c2OC)C1` (stereo not given), the entry is “inactive”.
As for `ClC1=C(Cl)C1(Cl)Cl`, the entry is “inactive”; as for `NC(=O)c1ccccc1[N+](=O)[O-]`, “inactive”; as for `CCCCCCCCCCCCCCCC(=O)OCC`, “inactive”.
To `N[C@@H](Cc1cc(I)c(O)c(I)c1)C(=O)O` belongs “inactive”; to `O=C1CC[C@@H](C(=O)O)N1`, “inactive”; to `C1CCCCC1`, “inactive”.
For the compound `Cc1ccccc1S(N)(=O)=O`, the Potency result was “inactive”.
As for `CCN(CC)c1ccc(C(=C2C=CC(=[N+](CC)CC)C=C2)c2ccc(S(=O)(=O)O)cc2S(=O)(=O)[O-])cc1`, the Potency is 8.71 µM (active).
With `C[C@H](CS)C(=O)N1CCC[C@H]1C(=O)O`, the Potency result is “inactive”.
On to `O=C1NC(=O)c2cccc3cccc1c23`, for which the Potency result was “inactive”.
For the compound `CC(C)(C)CCCCCCOC(=O)c1ccccc1C(=O)OCCCCCCC(C)(C)C`, the Potency entry was “inactive”.
To `O=C(C(=O)c1ccco1)c1ccco1` belongs “inactive”.
As for `CCc1ccc(C)cc1`, the Potency entry was “inactive”.
For `CCC(CO)(CO)[N+](=O)[O-]`, the Potency result is “inactive”.
Take `CSSc1ccoc1C`: the Potency result was “inactive”.
With `CCN(CC)C(=O)/C(C#N)=C/c1cc(O)c(O)c([N+](=O)[O-])c1`, the Potency entry was “inactive”.
As to `Nc1ccc(S(=O)(=O)NCc2ccccc2)cc1`, the Potency entry is “inactive”.
Regarding `Cc1ccc(N(CCO)CCO)cc1`, the Potency result was “inactive”.
In the case of `CCCCCCCCCCCCCC(=O)OCC(O)CO` (stereo not given), the Potency result is “inactive”.
As for `O=C(O)c1ccc(O)cc1O`, the entry is “inactive”.
Take `COc1ccc(C2C(=O)c3ccccc3C2=O)cc1`: the Potency entry is “inactive”.
With `CC(=O)NNC(C)=O`, the Potency entry was “inactive”.
On to `COc1cc(NS(=O)(=O)c2ccc(N)cc2)nc(C)n1`, for which the Potency entry was “inactive”.
With `CSCC[C@H](NC(=O)[C@H](Cc1c[nH]c2ccccc12)NC(=O)CCNC(=O)OC(C)(C)C)C(=O)N[C@@H](CC(=O)O)C(=O)N[C@@H](Cc1ccccc1)C(N)=O`, the Potency result is “inactive”.
On to `COc1cc(NC(C)CCCN)c2ncccc2c1` (stereo not given), for which the Potency result was “inactive”.
Consider `CCOCCC(=O)OCC`, for which the Potency result was “inactive”.
Turning to `c1ccc(CNc2ncnc3c2ncn3C2CCCCO2)cc1` (stereo not given), the Potency result was “inactive”.
As for `Cc1ccc(S(=O)(=O)NC(=O)NC2CCCCC2)cc1`, the entry is “inactive”.
